Test systems include SK-MEL-2 melanoma; EKVX NSCLC; SN12C renal; UO-31 renal; TK-10 renal; ACHN renal; A498 renal; CCRF-CEM leukemia; RPMI-8226 leukemia; OVCAR-8 ovarian; OVCAR-5 ovarian; OVCAR-4 ovarian; SK-OV-3 ovarian; IGROV1 ovarian; OVCAR-3 ovarian; HS 578T breast; NCI/ADR-RES ovarian; CAKI-1 renal; MOLT-4 leukemia; SR leukemia.
Holding throughout (test): NCI-60 one-dose screen, 48 h (100 = growth as untreated, 0 = no growth, -100 = all killed)
Common to all, as to conditions: 10 µM unless noted

The panel holds about 83,000 compounds, 20% with a hit somewhere; the sample as a whole holds those more often.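 Negative percent growth values reflect cell death: -40 means 40% of the cells present at the start died, and -100 means all died.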 Values without a mark were called inactive. The source made the active and inactive calls. Rule for the calls: active = growth percent below 10; inactive = the rest.

Regarding `Nc1nnc2cc(F)ccc2n1`, the growth with SK-MEL-2 melanoma was 112%; in the assay with EKVX NSCLC, 96.9%; with SN12C renal, 89.1%; with UO-31 renal, 85%; with TK-10 renal, 126%; in the assay with ACHN renal, 99.4%. Also, the growth in the assay with A498 renal was 105%; in the assay on CCRF-CEM leukemia, 107%; in the assay with RPMI-8226 leukemia it was 102%; in the assay with OVCAR-8 ovarian it was 110%; in the assay with OVCAR-5 ovarian it was 97.9%; in the assay on OVCAR-4 ovarian, 115%. For the same molecule, the growth in the assay with SK-OV-3 ovarian was 91.6%; in the assay with IGROV1 ovarian it was 102%; in the assay on OVCAR-3 ovarian, 96.2%; with HS 578T breast, 97.2%; in the assay with NCI/ADR-RES ovarian, 103%.

For the molecule `CCOC(OCC)C(=O)c1ccccc1`, the growth is 88.8% in the assay with SK-MEL-2 melanoma; 109% in the assay on EKVX NSCLC; 101% in the assay on SN12C renal; 82.6% in the assay with UO-31 renal; 84.1% with TK-10 renal; 107% with CAKI-1 renal. Besides, the growth was 94% in the assay with A498 renal; 99.8% with CCRF-CEM leukemia; 124% in the assay with MOLT-4 leukemia; 132% in the assay with SR leukemia; 99.8% with RPMI-8226 leukemia; 89.8% with OVCAR-8 ovarian. Also, the growth was 94.1% in the assay on OVCAR-5 ovarian; 105% in the assay with SK-OV-3 ovarian; 105% with IGROV1 ovarian; 99.9% with OVCAR-3 ovarian; 94.3% in the assay on HS 578T breast; 108% with NCI/ADR-RES ovarian.

On to `CCCCCC#CC(=O)O`, for which the growth with SK-MEL-2 melanoma was 107%; in the assay with EKVX NSCLC, 99.8%; in the assay with SN12C renal it was 105%; in the assay on UO-31 renal, 81.5%; with TK-10 renal it was 104%; in the assay on ACHN renal it was 97.1%. Further, the growth was 105% in the assay on A498 renal; 102% in the assay on CCRF-CEM leukemia; 97.7% in the assay with SR leukemia; 99.7% in the assay with RPMI-8226 leukemia; 98.3% in the assay on OVCAR-8 ovarian; 105% in the assay on OVCAR-5 ovarian. Besides, the growth was 103% in the assay on OVCAR-4 ovarian; 102% in the assay with SK-OV-3 ovarian; 100% in the assay with IGROV1 ovarian; 123% in the assay on OVCAR-3 ovarian; 119% with NCI/ADR-RES ovarian.

In the case of `COC1C(=O)CCC2(CO2)C1(O)C1(C)OC1CCC(C)C` (configuration not stated), the growth is 78.7% in the assay on SK-MEL-2 melanoma; 76.2% with EKVX NSCLC; 74.9% in the assay on SN12C renal; 48.7% in the assay with UO-31 renal; 119% in the assay on TK-10 renal; 71.4% in the assay with CAKI-1 renal. For the same molecule, the growth is 113% with A498 renal; 70.4% with CCRF-CEM leukemia; 94% in the assay with MOLT-4 leukemia; 32.2% in the assay with SR leukemia; 77.4% in the assay with RPMI-8226 leukemia; 87.2% with OVCAR-5 ovarian. Also, the growth is 89.7% in the assay on OVCAR-4 ovarian; 101% in the assay on SK-OV-3 ovarian; -5.17% (active) in the assay on IGROV1 ovarian; 95.1% in the assay with OVCAR-3 ovarian; 90.5% in the assay with HS 578T breast; 86.8% with NCI/ADR-RES ovarian.

As for `O=[N+]([O-])c1c(O)c(CNCCCO)cc(CNCCCO)c1O`, the growth is 87.9% in the assay with SK-MEL-2 melanoma; 96.1% in the assay on EKVX NSCLC; 104% with SN12C renal; 63.7% in the assay on UO-31 renal; 111% in the assay with TK-10 renal; 100% with CAKI-1 renal. For the same molecule, the growth with A498 renal was 130%; in the assay on CCRF-CEM leukemia it was 119%; in the assay with MOLT-4 leukemia it was 73.2%; with RPMI-8226 leukemia, 116%; in the assay with OVCAR-8 ovarian, 106%; with OVCAR-5 ovarian, 108%. For the same molecule, the growth in the assay with OVCAR-4 ovarian was 105%; in the assay with SK-OV-3 ovarian it was 106%; with IGROV1 ovarian it was 2.99% (active); in the assay on OVCAR-3 ovarian, 152%; in the assay with HS 578T breast, 97.1%; with NCI/ADR-RES ovarian, 104%.

Regarding `CC1(C)C2CCC1(C)C1(C2)OCCS1` (configuration not stated), the growth with SK-MEL-2 melanoma is 104%; in the assay with EKVX NSCLC it was 87.4%; in the assay with SN12C renal, 87.6%; in the assay on UO-31 renal, 90.1%; in the assay with TK-10 renal it was 97.9%; with CAKI-1 renal, 87.2%. Moreover, the growth in the assay with A498 renal was 113%; with CCRF-CEM leukemia it was 110%; in the assay on MOLT-4 leukemia it was 99.6%; with RPMI-8226 leukemia it was 113%; in the assay on OVCAR-8 ovarian, 101%; with OVCAR-5 ovarian it was 93.3%. The growth in the assay on OVCAR-4 ovarian was 101%; in the assay on SK-OV-3 ovarian, 106%; with IGROV1 ovarian, 104%; in the assay with OVCAR-3 ovarian, 109%; with HS 578T breast, 102%; in the assay with NCI/ADR-RES ovarian, 92.4%.

`CSc1cnc2ccccc2n1`: the growth with SK-MEL-2 melanoma is 86%; with EKVX NSCLC, 103%; in the assay with SN12C renal, 94.4%; in the assay with UO-31 renal, 78.4%; with TK-10 renal, 94.1%; with CAKI-1 renal, 97%. Besides, the growth with A498 renal is 105%; with CCRF-CEM leukemia, 113%; in the assay with MOLT-4 leukemia, 107%; with SR leukemia it was 95.4%; in the assay on RPMI-8226 leukemia, 109%; with OVCAR-8 ovarian it was 95.5%. For the same molecule, the growth in the assay with OVCAR-5 ovarian was 101%; with OVCAR-4 ovarian, 115%; with SK-OV-3 ovarian, 97.2%; with IGROV1 ovarian, 104%; in the assay with OVCAR-3 ovarian, 107%; in the assay with HS 578T breast, 98.8%. Moreover, in the assay on NCI/ADR-RES ovarian, the growth is 103%.

Take `NNC(=O)N/N=C1\C(=O)N(c2nccs2)C(=O)C(=O)C1c1nc2ccccc2s1` (configuration not stated): the growth is 98.4% in the assay with SK-MEL-2 melanoma; 84.8% in the assay with EKVX NSCLC; 96% in the assay with SN12C renal; 75.5% with UO-31 renal; 114% in the assay on TK-10 renal; 96.7% with CAKI-1 renal. The growth is 98.3% in the assay on A498 renal; 95% with OVCAR-8 ovarian; 102% in the assay on OVCAR-5 ovarian; 105% in the assay with OVCAR-4 ovarian; 103% in the assay with SK-OV-3 ovarian; 93.2% in the assay with IGROV1 ovarian. Besides, the growth in the assay with OVCAR-3 ovarian is 102%; in the assay on HS 578T breast, 96.2%; in the assay on NCI/ADR-RES ovarian it was 103%.

For `OC(CCN1CCCCC1)(c1ccccc1)c1ccccc1`, the growth was 110% in the assay with SK-MEL-2 melanoma; 98.9% in the assay with EKVX NSCLC; 108% with SN12C renal; 75.4% in the assay on UO-31 renal; 113% in the assay on TK-10 renal; 100% in the assay on A498 renal. Also, the growth in the assay on CCRF-CEM leukemia is 103%; in the assay on MOLT-4 leukemia, 102%; in the assay with SR leukemia it was 104%; in the assay on RPMI-8226 leukemia, 100%; with OVCAR-8 ovarian, 99%; with OVCAR-4 ovarian it was 99.8%. In addition, the growth in the assay with SK-OV-3 ovarian was 112%; with IGROV1 ovarian, 106%; in the assay on OVCAR-3 ovarian, 112%; in the assay on HS 578T breast it was 107%; with NCI/ADR-RES ovarian, 100%.

Source of the values: PubChem BioAssay (NCI).
